# Compound activity deposited in PubChem by National Center for Advancing Translational Sciences (NCATS).
# JMJD2A Tudor: inhibitors of human JMJD2A Tudor domain | AlphaScreen JMJD2A-Tudor / H3K4me3 peptide binding | Potency, µM (doses to about 114 µM), for inactives: at the highest dose activity change, negative = inhibition, hits mostly inhibitors | hit rate 4.4% among 390,000 | AID 504339; note: % is set by controls: 0 for no effect and ±100 for the full control effect; nearly all actives have a fitted effect of over 50% in size
# BAZ2B block: BAZ2B (human) inhibition. AID 504333. Potency, µM (doses to about 114 µM), without a hit: at the top dose activity change, negative = inhibition, hits mostly inhibitors. Q9UIF8. AlphaScreen BAZ2B-H3K14Ac peptide displacement. hit rate 4.4% among 360,000; note: % is set by controls: 0 for no effect and ±100 for the full control effect; nearly all actives have a fitted effect of over 60% in size
#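 Protein-peptide AlphaScreen: BAZ2B 50 nM, b-H3K14Ac 50 nM, 1x PBS pH 7.4 + 0.01% Tween-20. Preincubation 30 min RT; cpd 30 min RT (top 110 uM); beads 20 min RT, light-protected.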
# G9a block: inhibitors of human histone lysine methyltransferase G9a. G9a H3K9 monomethylation, AlphaScreen, 2 h. Q96KQ7. hit rate 8.8% among 350,000. Potency, µM (titrated, usually from 102 µM), inactives show at the highest dose activity, negative = inhibition, actives largely listed as inhibitors; note: % is set by controls: 0 for no effect and ±100 for the full control effect; nearly all actives have a fitted effect of over 75% in size
#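 Readings reflect AlphaScreen signal from monomethyl-H3K9 antibody detection. HMT at 20 nM; substrate b-H3K9 500 nM; cofactor SAM 20 uM; 2 h RT reaction; compounds tested as titrations in qHTS with 15 min preincubation.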
# GLS inh: inhibitors of human glutaminase (GLS). GLS enzymatic activity, qHTS titration. Potency, µM (series often up to 45.5 µM), inactives show top-dose activity change, negative = inhibition, hits mostly inhibitors. hit rate 0.21% among 410,000. AID 624170; note: % is set by controls: 0 for no effect and ±100 for the full control effect
# Target sequence (O94925 whole entry, looked up): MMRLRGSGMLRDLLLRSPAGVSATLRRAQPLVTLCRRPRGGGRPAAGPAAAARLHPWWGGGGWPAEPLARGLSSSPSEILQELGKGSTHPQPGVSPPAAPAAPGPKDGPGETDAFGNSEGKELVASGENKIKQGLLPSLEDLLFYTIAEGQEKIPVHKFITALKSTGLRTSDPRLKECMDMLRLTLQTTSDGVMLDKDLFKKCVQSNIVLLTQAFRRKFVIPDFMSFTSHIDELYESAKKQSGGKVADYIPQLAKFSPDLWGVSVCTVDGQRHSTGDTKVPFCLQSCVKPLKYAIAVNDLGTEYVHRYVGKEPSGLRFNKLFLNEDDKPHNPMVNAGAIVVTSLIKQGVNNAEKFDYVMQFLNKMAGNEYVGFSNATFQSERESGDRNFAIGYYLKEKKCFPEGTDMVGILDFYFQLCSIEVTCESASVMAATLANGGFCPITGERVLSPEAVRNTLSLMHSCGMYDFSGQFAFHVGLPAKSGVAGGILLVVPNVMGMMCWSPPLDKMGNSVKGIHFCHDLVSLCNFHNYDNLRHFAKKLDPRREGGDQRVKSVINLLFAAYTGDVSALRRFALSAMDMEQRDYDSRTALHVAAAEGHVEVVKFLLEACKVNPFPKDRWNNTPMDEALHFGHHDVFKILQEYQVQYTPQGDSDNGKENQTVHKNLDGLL
#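 Read-out is an Amplex red fluorescence increase coupled through glutamate oxidase and HRP, measured before and after 30 min room-temperature incubation. hKGA is in 45 mM KH2PO4 (pH 8.2) with 0.02% Tween-20; glutamine added as 1mM solution.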
# HP1b binding inh: inhibitors of HP1-beta chromodomain binding to methylated histone tails. P83916. AlphaScreen HP1-beta / biotin-H3K9me3 peptide binding. Potency, µM (top dose mostly 114 µM), for inactives: top-dose activity change, negative = inhibition, hits mostly inhibitors. hit rate 0.56% among 390,000; note: nearly all actives have a fitted effect of over 70% in size
#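 HP1-beta protein (50 nM final) preincubated 30 min at room temperature with biotinylated H3(1-18)K9me3 peptide (50 nM) in PBS pH 7.4, 0.01% Tween-20, then compound added for 30 min. AlphaScreen streptavidin donor/nickel chelate acceptor beads (10 ug/mL final), 30 min dark, luminescence read.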
# Numbers without * were called inactive; ? = inconclusive; . = not tested or not shown; [ ] = another dose, or the depositor's remark. Only some compounds are listed: those with a hit (about 10% of all), similar ones and a draw of the others. Calls come from the whole dose curve; as a rule, active = well fitted curve in the direction sought with a large enough effect; inconclusive = small, poorly fitted or top-dose-only effect, or another doubt; inactive = no such curve, though single readings can be large; an effect the other way counts as inactive or inconclusive. Potency is the fitted concentration of half-maximal effect.
SMILES,JMJD2A Tudor,BAZ2B block,G9a block,GLS inh,HP1b binding inh
CCc1nc(Nc2ccc(F)c(Cl)c2)c2c3c(sc2n1)CCCC3,49%,34%,-3%[59 µM],0%,76%
Cc1ccc(C2CC2c2n[nH]c(=S)n2-c2ccc(C)cc2)cc1 (centres undefined),?,-32%,0.63µM*,46%,-15%
CC(=O)c1cc(-c2ccccc2)n(CC(=O)N2CCC(C)CC2)c1C,-11%,50µM*,21%[59 µM],2%,0%
Cc1ccc2nc(-c3ccccc3)cc(C(=O)N3CCN(c4ccccc4O)CC3)c2c1,?,-32%,50µM*,20%,-18%
O=C1N=c2ccc(Br)cc2=C1c1sc(=O)[nH]c1O,.,?,45µM*,.,.
Cc1ccc(-n2c(-c3cn(C)nc3C)n[nH]c2=S)cc1,.,-20%,?,.,.
COc1ccc(N2CCN(CCCNS(=O)(=O)c3c(C)noc3/C=C/N(C)C)CC2)cc1,.,35µM*,?,.,.
Cc1ccc(NC2CCCN(C(=O)c3cccs3)C2)cc1C (centres undefined),-33%,-38%,35µM*,4%,-6%
Cc1cc(C)c(C)c(S(=O)(=O)N2CCN(C(=O)c3ccco3)CC2)c1C,-12%,.,.,0%,4%
CCSc1ncc(Cl)c(C(=O)N2CCN(c3ccc(OC)cc3)CC2)n1,?,?,14µM*,16%,-18%
COc1cc(C2c3sc(=O)[nH]c3SC3C(=O)N(c4ccc(C)cc4)C(=O)C32)ccc1O (centres undefined),-32%,?,?,31%,1%
Cc1nnc(C)n1/N=C/c1cccs1,-18%,7%,-37%[0.0925 µM],3%,27%
CC(=NNS(=O)(=O)c1ccc(C)cc1)c1ccccc1,.,.,.,16%,.
Nc1nnc(SCC(=O)N2CCN(c3ccccc3)CC2)s1,-5%,2%,50µM*,25%,42%
CC(=O)Nc1ccc(S(=O)(=O)N2CCC(c3nnc(-c4ccc(C)cc4)o3)CC2)cc1,-13%,0%,28µM*,2%,37%
CN1CCN(c2nc3c(c(=O)[nH]c(=O)n3C)n2CCCSc2nnnn2-c2ccccc2)CC1,-9%,-16%,25µM*,-6%,24%
CC1(C(=O)NC(=S)N(CCC#N)c2ccccc2)CC1(Cl)Cl (centres undefined),?,-37%,28µM*,38%,-1%
O=C(O)CCCC(=O)Nc1cc([N+](=O)[O-])ccc1O,-24%,-9%,-24%,-7%,44%
COc1ccc(C2=CC(c3ccccc3Cl)n3nc(-c4ccc(C)cc4)nc3N2)cc1 (centres undefined),?,11µM*,?,-6%,-11%
O=S(=O)(c1ccc(NC(=S)NC23CC4CC(CC(C4)C2)C3)cc1)N1CCCCC1,.,.,.,-8%,.
COc1ccc(C(=O)OC(C)C(=O)NCC2CCCCC2)cc1S(=O)(=O)N1CCOCC1 (centres undefined),-9%,3%,26%[12.7 µM],0%,37%
O=C(NCc1cccnc1)c1ccccc1NS(=O)(=O)c1ccccc1,-19%,-3%,5%,0%,17%
CCC(CC)c1nnc(NC(=O)COc2ccc3c(C)cc(=O)oc3c2)s1,-8%,-13%,-11%[0.0925 µM],2%,12%
CCCCN(C)CCCNC(=O)c1cccc(N2CCCC2=O)c1,-2%,4%,-4%,0%,33%
O=[N+]([O-])c1ccc2nonc2c1Nc1cccc(F)c1,?,?,-19%,1%,-21%
SMILES,JMJD2A Tudor,BAZ2B block,G9a block,GLS inh,HP1b binding inh
CCCn1c2ccc(F)cc2c2nnc(SCCN(CC)CC)nc21,?,-1%,-30%[59 µM],4%,51%
NCCCCC(NC(=O)C1CCCN1C(=O)C1CSSCC(N)C(=O)NC(Cc2ccccc2)C(=O)NC(Cc2ccccc2)C(=O)NC(CCC(N)=O)C(=O)NC(CC(N)=O)C(=O)N1)C(=O)NCC(N)=O (centres undefined),.,.,.,-1%,.
O=C(O)c1ccc(Cl)c(NC(=S)NC(=O)c2ccccc2[N+](=O)[O-])c1,-3%[57.1 µM],-1%,32µM*,12%,-1%
Cc1ccc(S(=O)(=O)Nc2cc(S(=O)(=O)c3ccc(C)cc3)c(O)c3cccnc23)cc1,-19%,.,.,.,.
COc1ccc(NCc2nn(CC(=O)c3ccc(Br)cc3)c3[n+]2CCCCC3)cc1,45µM*,35µM*,35µM*,?,-17%
COc1ccc(NC(=O)Cn2c(=O)cc(C)c3c(C)nn(C)c32)cc1,-4%,8%,6%[59 µM],1%,38%
COc1cc(-c2nc3cnccn3c2Nc2ccc3c(c2)OCCO3)ccc1O,-35%,2%,?,15%,0%
CN1CCc2nc(SCC(=O)Nc3ccc(F)cc3)c(C#N)cc2C1,.,-3%,6.3µM*,.,.
O=C(O)CC(Cn1[nH]nnc1=S)c1ccccc1 (centres undefined),50µM*,?,8.9µM*,0%,13%
Cc1cc(C)c(C(=O)COc2cccnc2[N+](=O)[O-])cc1C,56µM*,50µM*,7.1µM*,10%,3%
Cc1cccnc1NC(=S)NC(=O)/C=C/c1ccccc1,-26%,79µM*,?,0%,14%
Cc1c(O)c(CN2CCCC2)cc2c1oc(=O)c1ccccc12,?,7%,22µM*,54%,12%
Cc1ccc(Cl)cc1N1CCN(C(=O)CSc2ccsc2[N+](=O)[O-])CC1,?,50µM*,50µM*,-1%,-6%
COc1ccc(Cc2c(-c3ccc(F)cc3)nc3c4ccccc4ccn23)c(C)c1,.,.,.,-2%,.
CCn1ccnc1CN(C)Cc1cn(-c2ccccc2)nc1-c1ccc(OC)cc1F,40µM*,-31%,?,3%,-9%
Cc1nc2cnc(Oc3cccc(Cl)c3)nc2n(Cc2ccc(F)cc2)c1=O,.,.,10%[0.501 µM],.,.
NC(=O)c1ccc(NC(=O)CCc2nc3ccccc3s2)cc1,-29%,?,35µM*,8%,23%
CCN1C2=NCCCN2c2cc(C)c(C)cc21,-7%,13%,-19%[59 µM],8%,17%
